In PubChem BioAssay (NCI):
The panel holds about 83,000 compounds, 20% with a hit somewhere; the sample as a whole holds those more often.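 Method: cells in 96-well plates; compound added at one concentration; 48 h incubation; percent growth measured; values under 10 scored active.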 Values without a mark were called inactive. Activity calls are given as the source filed them.

Key:
Assay in all cases: NCI-60 one-dose screen, 48 h (100 = growth as untreated, 0 = no growth, -100 = all killed)
Conditions in all cases: 10 µM unless noted
[1] = test system: NCI-H23 lung
[2] = test system: NCI-H226 lung
[3] = test system: NCI-H322M lung
[4] = test system: HOP-62 NSCLC
[5] = test system: NCI-H460 lung
[6] = test system: HOP-92 NSCLC
[7] = test system: NCI-H522 lung
[8] = test system: A549/ATCC NSCLC
[9] = test system: 786-0 renal
[10] = test system: COLO 205 colon
[11] = test system: DU-145 prostate
[12] = test system: K-562 leukemia
[13] = test system: MALME-3M melanoma
[14] = test system: MDA-MB-231 breast
[15] = test system: RXF 393 renal
[16] = test system: SF-268 CNS
[17] = test system: SF-295 CNS
[18] = test system: SF-539 CNS
[19] = test system: UACC-257 melanoma
[20] = test system: M14 melanoma

Structure (SMILES)	growth [1] [%]	growth [2] [%]	growth [3] [%]	growth [4] [%]	growth [5]	growth [6]	growth [7]	growth [8] [%]	growth [9]	growth [10]	growth [11]	growth [12]	growth [13] [%]	growth [14]	growth [15]	growth [16] [%]	growth [17]	growth [18]	growth [19] [%]	growth [20]
C[C@]12CC[C@@H]3c4cc(OC(F)F)c(OS(N)(=O)=O)cc4CC[C@H]3[C@@H]1CC[C@@H]2O	24.5	54.9	42.4	38.7	12.1%	58.6%	19.8%	29.5	42.3%	12.4%	9.26% (active)	12.3%	26.4	43.3%	-5.44% (active)	49.6	2.5% (active)	-3.28% (active)	67.4	5.82% (active)
COc1cc(C(=O)c2cc(C)c3[nH]c4ccc(C)cc4c3c2C)cc(OC)c1OC	16.7	54.4	39.9	38.9	6.57% (active)	29.2%	19.8%	20.9	19.4%	-19.2% (active)	1.16% (active)	11.5%	34.3	27.6%	36.8%	29.3	11.7%	0.519% (active)	68.8	23.7%
O=[N+]([O-])c1ccc(Oc2nc(Nc3ccc(O[C@H]4CO[C@H]5[C@@H]4OC[C@@H]5O)c(Cl)c3)ncc2F)c(Cl)c1	25.7	19.5	29.9	23.2	22.7%	-7.77% (active)	8.06% (active)	40	21.4%	33.3%	27.3%	22.2%	18.6	26.8%	13.6%	31.6	26.4%	19.5%	43.9	23.9%
CN(C(=O)NCc1cccc(F)c1Cl)[C@H](COC(=O)Nc1cc2ccccc2cn1)CC(O)CO (stereo not given in full)	96.5	92.7	86.4	64.8	100%	28%	84.5%	80.9	68%	111%	94.4%	91.5%	100	46.8%	84.8%	49.8	69.7%	37%	102	98.8%
Cc1cc(O)c(C2=NN(c3ccc(S(N)(=O)=O)cc3)C(/C=C/c3ccccc3)C2)cc1Cl (stereo not given)	22.3	33.7	57.5	17.6	35.3%	29.6%	31.9%	46.6	7.75% (active)	65.2%	36.4%	31.2%	24.6	47.7%	30%	24.1	38.5%	13.4%	64.6	29.8%
COc1cc(C(=O)/C=C/c2c(Cl)nc3sccn23)cc(OC)c1OC	91.8	92	77.3	83.3	87.1%	57.3%	61.8%	83	91.6%	104%	83.8%	37.6%	91.9	77.2%	79.5%	77.8	112%	86.5%	71.3	79.4%
COc1nc2ccccc2cc1-c1nc2c(cnn2-c2ccc(Br)cc2)c(=O)[nH]1	25.2	39.7	36.5	24.4	13.6%	39%	2.63% (active)	39.9	15.5%	-50.2% (active)	24.5%	16.3%	52.6	66.9%	-7.26% (active)	41.3	16.9%	-31.7% (active)	46.9	-7.56% (active)
COc1ccc(NC(=O)n2nc(/C=C\c3ccc(O)c(OC)c3)cc2/C=C\c2ccc(O)c(OC)c2)cc1	43.9	87.2	58.1	32.7	14.2%	89.1%	-13.5% (active)	27.3	32.1%	107%	27.2%	9.25% (active)	51.9	36.5%	23%	41.8	51.6%	6.72% (active)	75.2	4.97% (active)
O=c1c2cccc(F)c2sc2c(NCCCNCCO)nc3ccccc3c12	49.9	58	44	45.3	-40.4% (active)	15.4%	44.4%	26.9	48.5%	-44.4% (active)	23.7%	-20% (active)	74	5.79% (active)	50.8%	41.9	63.7%	41.1%	85.6	-58.5% (active)
O=c1c2cc(F)ccc2sc2c(NCCCNCCO)nc3ccccc3c12	66.9	80.8	50	46.5	-71.3% (active)	3.78% (active)	20.4%	33.9	51.9%	-56.4% (active)	8.53% (active)	-44.3% (active)	69.5	-33.1% (active)	44.8%	41.6	65.3%	-24.1% (active)	91.2	-79% (active)
CCCCN(C)N=Nc1ccc(C(N)=O)cc1	102	124	105	122	104%	103%	109%	97.3	106%	110%	113%	116%	111	106%	150%	108	101%	107%	105	102%
O=C(N/N=C/[C@H](O)[C@@H](O)[C@@H](O)[C@H](O)CO)c1ccc(NC(=O)c2cccnc2)cc1	110	106	103	113	108%	111%	96.2%	102	113%	110%	119%	110%	108	100%	121%	103	102%	106%	102	114%
Cc1cccc2c3c(sc12)C(c1ccc(Cl)cc1)C(C#N)=C(N)O3 (stereo not given)	21.4	26.4	49.1	38.7	9.2% (active)	89.7%	13.7%	30.1	29%	-21.2% (active)	17.6%	5.28% (active)	61.9	26.1%	-7.02% (active)	44.8	1.66% (active)	-14.5% (active)	69.5	9.67% (active)
Cc1ccc(/C=C(\C#N)n2nc3cccc(F)c3n2)cc1	83.7	92.9	88.7	93.9	96.3%	55.7%	74.9%	97.7	83.7%	122%	97.8%	80.5%	93	98.3%	89.7%	93.4	92.8%	92.6%	97.7	98.2%
CCCCOc1nc2c(C)cccc2cc1-c1cc(-c2ccc(Cl)cc2)nc(-c2ccc(Cl)cc2)c1	110	100	97.1	103	103%	91.4%	97.4%	101	102%	111%	109%	91.2%	95.5	89.5%	106%	92.7	101%	96.8%	98.9	101%
COc1ccc2sc3c(NCCCN(C)C)nc4ccccc4c3c(=O)c2c1	56.7	82.4	80.3	74.7	-69.5% (active)	20%	79.4%	73.9	68.5%	-1.26% (active)	41.3%	-21.9% (active)	58	-6.11% (active)	44.1%	66.4	83.7%	1.35% (active)	76.7	-57.8% (active)
